# Source: PubChem BioAssay AID1628 (Sanford-Burnham Center for Chemical Genomics, 2009)
# Hit rate of the full screen: of about 190,000 compounds, about 930 (0.49%) were called active. The list shows a part of the results. Results with a measured potency or affinity are listed apart. Unmarked numbers belong to inactive results.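 Rule for the calls: active = z-score of insulin promoter reporter brightness in nuclei below -3 at 5 µM, with at least 500 cells counted; inconclusive = wells with under 500 cells, flagged as toxic or sparse; inactive = the rest.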
# Assay: insulin promoter down-regulators in MIN6 cells, imaging, high-content screening, mouse beta cells (AID 1628)
# Settings: MIN6 insulin promoter GFP reporter, at 5 µM, active compounds read low
row,SMILES,z-score
1,O=C(Nc1ccc(F)cc1)Nc1cc(OCC(F)(F)F)cc(OCC(F)(F)F)c1,-3.21 (active)
2,O=c1c(N2CCOCC2)c(N2CCOCC2)c1=O,3.02
3,COc1cccc(NC(=O)CSc2nncn2N)c1,0.29
4,Cc1cc(/C=N/n2cnnc2)c(C)n1-c1cccc(C(=O)O)c1,4.18
5,CCCCSc1nnc(CCCCCNC(=O)OC(C)(C)C)o1,-4.83 (active)
6,Cc1nonc1NC(=O)CSc1nc2c(C)cccc2cc1C#N,12.5
7,CCC(c1nnnn1C1CCCC1)N(Cc1cccs1)Cc1cc2cc(C)ccc2[nH]c1=O (centres undefined),-3.35 (active)
8,O=C1S/C(=C\c2ccc(N3CCOCC3)o2)C(=O)N1Cc1ccc(F)cc1,8.79
9,N/C(=N\OC(=O)N1c2ccccc2Sc2ccccc21)c1ccccc1,-3.28 (active)
10,Cn1ccnc1Sc1nc(Nc2cccc(Cl)c2)nc(N2CCOCC2)n1,-0.82
11,COc1ccc2c(OC)c3ccoc3nc2c1OC,-0.53
12,CC(OC(=O)c1ccc(S(=O)(=O)NCc2ccco2)cc1)C(=O)Nc1ncc(Cl)cc1Cl (centres undefined),-5.26 (active)
13,O=c1[nH]c(/C(Cl)=C/c2cccc(F)c2)nc2cc(C(F)(F)F)ccc12,-4.9 (active)
14,O=C(C1=C(O)C(=O)N(c2nccs2)C1c1ccccc1)c1cc2ccccc2o1 (centres undefined),13.5
15,CCOc1cc2[nH]c(=O)n(Cc3ccc(C(=O)NCCOC)cc3)c(=O)c2cc1OCC,1.15
16,COc1cc(N2CCCC2)c(OC)cc1/C=C1/NC(=S)NC1=O,17.8
17,CCOc1cccc2cc(C(N)=O)c(=NCc3ccccc3)oc12,-3.34 (active)
18,O=C(CCn1cccc1)Nc1ccc(OC(F)(F)F)cc1,2.14
19,Cc1ccc(C(=O)SC2=NCCS2)cc1,1.97
20,COc1cc2c3nnc(-c4ccccc4)c-3cn(Cc3ccccc3F)c2cc1OC,12.9
21,COc1ccc(S(=O)(=O)N2CCN(c3ncnc4c(-c5ccccc5)nsc34)CC2)cc1,-3.2 (active)
22,O=c1ccnc(Nc2ccc3c(c2)OCCO3)[nH]1,3.66
23,CN(C)CCCN(C(=O)COc1ccc(Cl)cc1)c1nc2ccc(F)cc2s1,1.61
24,CCC(C)(C)n1nnnc1C(c1ccccc1)N1CCN(C2CCCC2)CC1 (centres undefined),-4.27 (active)

row,SMILES,z-score
1,Cc1ccc(-n2c(O)c(/C=N/NC(=O)C3COc4ccccc4O3)c3ccccc3c2=O)cc1 (centres undefined),3.14
2,c1ccc(-n2ncc3c(N4CCN(c5ccccn5)CC4)nc(N4CCCCCC4)nc32)cc1,4.11
3,COc1cccc(-n2nc(C#N)c(Cl)cc2=O)c1,-3.8 (active)
4,COc1ccc(S(=O)(=O)N2CCCCC2)cc1NC(=O)CSc1ncnc2ccccc12,-4.48 (active)
5,COc1ccc(C2C(Oc3ccccc3C)C(=O)N2Cc2ccc(F)cc2)cc1OC (centres undefined),-5.19 (active)
6,Cc1cc(C)cc(N(CC(=O)Nc2cccc(C)n2)S(=O)(=O)c2c(C)noc2C)c1,2.42
7,CCOC(=O)c1nn(-c2ccc(Cl)cc2Cl)c(=N)c(C#N)c1C,10.8
8,O=C(/C=C/c1ccco1)Oc1cc(Br)cc(/C=N/NC(=O)c2ccccc2O)c1,-4.99 (active)
9,CCN(CC)CCCOC(=O)C(c1ccccc1)c1ccccc1,0.01
10,Brc1ccc(Oc2nsnc2N2CCOCC2)cc1,3.88
11,CN1C=CC2=C(C#N)C(N)C(C#N)(C#N)C(c3ccccc3)C2C1 (centres undefined),10.1
12,CC1CCc2cc(F)ccc2N1C(=O)c1ccc2c(c1)OCO2 (centres undefined),-4.9 (active)
13,Nc1c(C(=O)N/N=C/c2ccccc2Cl)oc2nc(-c3ccccc3)cc(-c3ccco3)c12,6.17
14,COC(=O)c1c(NC(=O)c2ccc(C)c(S(=O)(=O)Nc3ccccc3C)c2)sc2c1CCCC2,-3.01 (active)
15,Cc1cccc(C2C3=C(Nc4[nH]n(-c5ccccc5)c(=O)c42)c2ccccc2C3=O)c1 (centres undefined),-4.1 (active)
16,COc1ccc(C(NC(C)=O)c2ccc3cccnc3c2O)c(OC)c1 (centres undefined),-5.39 (active)
17,COc1ccc(-n2nc([N+](=O)[O-])c(=NCc3ccco3)n2O)cc1,4.25
18,CCOC(=O)CSc1nc2ccc(Nc3nc(N4CCOCC4)nc(N4CCOCC4)n3)cc2s1,-0.17
19,O=C(Nc1ccccc1)N1CCSc2ccccc21,-3.05 (active)
20,CCCCn1nnnc1SCC(=O)Nc1cccc(C)n1,-4.7 (active)
21,O=C(Nc1ccc(C2CCCCC2)cc1)C1CCCN(c2ncccn2)C1 (centres undefined),3.77
22,C=CCSc1nnc(C)c(/C=C/Nc2ccc(Cl)cc2)n1,5.19
23,CCCCCCc1cc2cc(C(=O)Nc3ccc(OC)cc3)c(=O)oc2cc1O,-4.12 (active)
24,Cc1ccc(/C=N/Nc2ccc3ccccc3n2)o1,-3.22 (active)

row,SMILES,z-score
1,CCOc1ccc2nc(C)cc(Nc3cccc([N+](=O)[O-])c3)c2c1,-3.35 (active)
2,C=CCN1C(=O)/C(=C\c2ccc(OC(=O)c3ccco3)c(OC)c2)SC1=S,1.03
3,CCOc1ccccc1CNC(=O)c1cn(C)c(=O)c2c1c1ccccc1n2C,1.59
4,O=C(CN1CCCCCCC1)N/N=C/c1ccc(F)cc1F,-7.88 (active)
5,Cc1sc2ncn(CC(=O)NCCCC(=O)N3CCN(c4ncccn4)CC3)c(=O)c2c1C,-4.71 (active)
6,COCCNC(=O)/C(=C/c1ccccc1Cl)c1ccccc1,-5.46 (active)
7,C=CCn1c(SCCOc2ccc(OC)cc2)nnc1C(C)NC(=O)Cc1ccc(OC)cc1 (centres undefined),4.23
8,COc1cc2c3nnc(-c4ccc(F)cc4)c-3cn(Cc3ccc(F)cc3)c2cc1OC,6.06
9,Cc1c(-c2ccc(O)cc2)nc2nc(-c3ccccc3)c(-c3ccccc3)nn12,17.8
10,CCOc1ccccc1-c1c2cc(O)c(=O)cc-2oc2cc(O)c(O)cc12,8.08
11,CCN(CCCCN1C(=O)c2ccccc2C1=O)c1ccc2c(c1)C(=O)N(C)C2=O,-3.55 (active)
12,CCOc1cc2[nH]c(=O)n(CCC(=O)NCCc3ccc(OC)c(OC)c3)c(=O)c2cc1OCC,1.44
13,Cn1c(CNc2nc3ccccc3n2C)nc2ccccc21,1.15
14,CC(C)N1CC=C2C(C#N)=C(N)C(C#N)(C#N)[C@H](c3ccoc3)[C@H]2C1,9.66
15,c1ccc(CCNc2c3c(nc4ncnn24)CCC3)cc1,-3.18 (active)
16,O=C(O)CC12CSc3[nH]c(=O)sc3C1c1ccccc1OC2=O (centres undefined),3.25
17,Nc1c(C(=O)NCCc2ccccc2)sc2nc(N3CCOCC3)c3c(c12)CCCC3,-3.11 (active)
18,Cc1ccc(/C(C#N)=C\c2ccc(N3CCOCC3)o2)cc1,6.7
19,N#CCc1nc(CSc2nc3ccccc3s2)cs1,4.03
20,CCOC(=O)c1c(C)c(C(=O)NC2CCCCC2)c(C)n1CC,-3.91 (active)
21,c1ccc(CNc2cnccn2)cc1,1.28
22,COc1cccc(C(=O)Nc2ccccc2C(=O)N2CCCC2)c1,3.3
23,CCOc1ccc(NC(=O)Cn2c(=O)oc3ccccc32)cc1,3.64
24,Cn1cc(/C=C2\SC(=S)N(NC(=O)c3cccc(Cl)c3)C2=O)c2ccccc21,7.3

row,SMILES,z-score
1,CC(OC(=O)c1ccc2ncsc2c1)C(=O)Nc1ncc(Cl)cc1Cl (centres undefined),-5.12 (active)
2,COc1ccc(-n2c(SCC(=O)Nc3cccc4ccccc34)nc(O)cc2=O)cc1,-6.42 (active)
3,N=c1c2c(n(Cc3ccc(F)cc3)c3c1CCC3)CCC2,-5.9 (active)
4,COc1cc(N=Nc2cccc(S(N)(=O)=O)c2)c2ccccc2c1N,5.92
5,CCOc1ccc(C2=C(C=Nc3c(C)n(C)n(-c4ccccc4)c3=O)C(c3ccc(F)cc3)c3ccccc3O2)cc1 (centres undefined),-4.16 (active)
6,NC(=O)c1ccc(N2CCN(c3ccc(O)cc3)CC2)c([N+](=O)[O-])c1,-3.43 (active)
7,Cc1ccc(-c2cn3cccnc3n2)cc1,2.84
8,Cc1ccc2nc(/C(C#N)=C\c3ccc(N4CCOCC4)o3)[nH]c2c1,15.9
9,CN(C)N(C)C(=O)C(O)(c1ccccc1)c1ccccc1,-3.03 (active)
10,Cn1c(C(=O)N2CCC(C(=O)N3CCN(Cc4ccc5c(c4)OCO5)CC3)CC2)cc2sccc21,4.67
11,CN1C(=O)CC(N2CCN(Cc3ccc(Cl)cc3)CC2)C1=O (centres undefined),3.88
12,O=C(C1CCC1)N1CCc2cc(S(=O)(=O)NCCN3CCN(c4ccccc4F)CC3)ccc21,-4.42 (active)
13,CCCSc1nc2sc3c(c2c(=O)[nH]1)CCN(Cc1ccccc1)C3,7.3
14,COc1ccc(OC)c(C2=Nn3c(nnc3C3CCCCC3)SC2)c1,-6.49 (active)
15,O=C(COc1ccccc1)N1CCN=C1c1ccccc1,3.07
16,N#CC1=C(N)C(C#N)(C#N)[C@H](c2ccoc2)[C@H]2CN(Cc3ccccc3)CC=C12,5.86
17,CCCc1cc(-n2ccnc2)n2c(nc3ccccc32)c1C#N,5.52
18,c1ccc(CN2CCN(c3nc(NCc4ccco4)c4ccccc4n3)CC2)cc1,-3.17 (active)
19,O=[N+]([O-])c1ccc(C2=NN(c3ccccc3)C(c3ccco3)C2)cc1 (centres undefined),16.5
20,O=C(Nc1nc(-c2ccc3c(c2)OCO3)cs1)c1ccncc1,-4.14 (active)
21,COc1cc2c3nnc(-c4ccc(F)cc4)c-3cn(Cc3ccccc3F)c2cc1OC,6.27
22,Cc1nc([N+](=O)[O-])c(Br)n1CC(=O)c1cccc([N+](=O)[O-])c1,2.48
